From PubChem BioAssay
ERa coact pot: enhancers of ERα–SRC-1 coactivator binding, primary screen, biochemical, TR-FRET, ERα LBD, low estradiol; Estrogen receptor (Homo sapiens), P03372; TR-FRET ERalpha-LBD/SRC-Cy5 coactivator binding, 2 h; 100 = basal binding, no effect; coactivator binding (% of control), % at 25.6 µM; 1.3% of 86,000 active; in the data active means activity above about 200%;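 further: binding measured in presence of low estradiol as agonist stimulus; 0% = peptide alone without receptor and 100% = receptor with peptide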
Target sequence (P03372 whole entry, looked up, the tested form may be a part): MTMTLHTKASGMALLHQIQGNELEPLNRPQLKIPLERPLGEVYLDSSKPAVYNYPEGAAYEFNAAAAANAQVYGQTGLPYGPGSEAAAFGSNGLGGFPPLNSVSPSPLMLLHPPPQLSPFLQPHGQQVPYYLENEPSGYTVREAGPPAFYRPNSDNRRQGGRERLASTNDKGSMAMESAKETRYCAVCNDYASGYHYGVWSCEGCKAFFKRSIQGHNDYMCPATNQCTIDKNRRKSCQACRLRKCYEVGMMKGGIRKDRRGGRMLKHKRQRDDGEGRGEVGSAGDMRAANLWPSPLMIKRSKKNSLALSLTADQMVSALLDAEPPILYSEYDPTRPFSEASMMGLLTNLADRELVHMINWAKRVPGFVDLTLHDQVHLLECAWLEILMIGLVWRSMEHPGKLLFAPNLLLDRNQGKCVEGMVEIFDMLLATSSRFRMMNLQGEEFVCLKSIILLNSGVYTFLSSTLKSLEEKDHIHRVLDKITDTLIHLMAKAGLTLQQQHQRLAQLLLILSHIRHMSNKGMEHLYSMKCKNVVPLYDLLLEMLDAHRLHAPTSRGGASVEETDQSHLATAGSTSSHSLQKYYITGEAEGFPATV
ERa SRC1 inh: ERα–SRC-1 coactivator interaction inhibitors, primary screen, biochemical, TR-FRET, ERα LBD, estradiol-bound; inhibition, % at 25.6 µM; 1.7% of 86,000 active; TR-FRET ER-alpha LBD / SRC-1 peptide; Estrogen receptor (Homo sapiens), P03372; in the data active means inhibition above about 50%;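 further: 0% = receptor plus peptide control and 100% = peptide only without receptor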
EphB4 ephrin blk: EphB4-ephrin-B2 interaction antagonists, primary screen, biochemical, TNYL-RAW peptide probe, fluorescence polarization | 0.15% of 97,000 active | inhibition, % at 7 µM | EphB4 LBD / TNYL-RAW-Alexa532 peptide | Ephrin type-B receptor 4 (Homo sapiens), P54760;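 active means inhibition above the screen-wide mean inhibition plus 3 SD, cut at about 15% in these data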;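 further: 0% = DMSO wells and 100% = excess unlabeled TNYL-RAW peptide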
ERb coact inh: inhibitors of ERβ-SRC1 coactivator interaction, primary screen, biochemical, TR-FRET, ERβ LBD, SRC-1 peptide; Estrogen receptor beta (Homo sapiens), Q92731; TR-FRET ER-beta LBD / SRC1-Cy5 peptide binding; receptor agonist-loaded with 1 µM estradiol; inhibition, % at 25.6 µM; 1.3% of 86,000 active; AID 633, 2007;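 active means compounds whose percent inhibition of the receptor-coactivator binding signal exceeds about 50% in the single-dose screen, limit read from the data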;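 further: 0% = receptor plus peptide wells without compound and 100% = peptide-only wells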
* hit, by the source's call; . = not tested or not shown; [ ] = remark or other dose. Only some compounds are listed: those with a hit (about 2.8% of all), similar ones and a draw of the others.

SMILES | ERa coact pot | ERa SRC1 inh | EphB4 ephrin blk | ERb coact inh
CSc1nc(NCCOCCO)c2sc3nc(-c4ccco4)c4c(c3c2n1)CCC4 | 62 | 79* | . | 76*[fluorescence artefact?]
Cc1ccccc1Nc1nc(N)nc(CSc2nnnn2-c2ccccc2)n1 | 101 | 7 | -2 | -2
COc1nc(-c2ccc(C)cc2)ccc1-c1noc(-c2ccco2)n1 | 237* | 1 | -5 | 4
COc1ccc(CC(=O)Nc2ccc(-c3noc(-c4ccccc4OC)n3)cc2)cc1 | 328*[fluorescence artefact?] | 31 | -2 | 16
COc1ccc(CC(=S)N2CCOCC2)cc1 | . | . | -5 | .
Cc1ccc(-c2nc3cccnc3o2)cc1NC(=O)COc1ccc(Cl)cc1C | 210*[fluorescence artefact?] | 42 | 0 | 32
CC1CC(C)CN(C(=O)c2ccccc2Nc2ccc(SC(F)F)cc2)C1 (stereo not given) | 93 | -1 | -8 | -8
O=C(c1ccc(NC2=NC3CS(=O)(=O)CC3S2)cc1)N1CCN(Cc2ccccc2)CC1 (stereo not given) | 103 | 93*[fluorescence artefact?] | 8 | -5
Cc1cc(C)cc(N(CC(=O)NCc2ccco2)S(=O)(=O)c2c(C)noc2C)c1 | 102 | 28 | -4 | -2
CCc1cc2cc(C(=O)Nc3ccc(F)cc3)sc2s1 | 308*[fluorescence artefact?] | 37 | 1 | 49
O=C(NCCN1CCOCC1)c1cc2cc(Cl)cc(Cl)c2oc1=O | 109 | -3 | -7 | -4
Cc1cc(-c2cc(-c3ccc(Cl)cc3)nc(N)c2C#N)co1 | 50 | 51*[fluorescence artefact?] | -3 | 28
O=C(CN1CCN(c2ncccn2)CC1)N1CCN(C(c2ccccc2)c2ccccc2)CC1 | 101 | -2 | -4 | -8
Cc1cnn(-c2ccc3nnc(-c4ccc(Br)cc4)n3n2)c1 | 284*[fluorescence artefact?] | 36 | . | 36
O=C(Nc1cccnc1Cl)C1c2ccccc2Oc2ccccc21 | 96 | -4 | -5 | -13
O=C(Nc1cccc2c1[nH]c1ccccc12)C(F)(F)F | 91 | -9 | -4 | 6
COc1cc2c3nnc(-c4ccc(F)cc4)c-3cn(Cc3cccc(C)c3)c2cc1OC | 366*[fluorescence artefact?] | 18 | -8 | 29
CC(=O)C1=C(O)C(=O)N(Cc2ccco2)C1c1ccccc1 (stereo not given) | 99 | 4 | . | 0
Cc1ccc(NC(=O)CCC(=O)OCC(=O)c2ccc(Oc3ccc([N+](=O)[O-])cc3)cc2)c(C)c1 | . | . | -4 | .
CCCCOCC1CN(c2ccccc2)C(=O)CS1 (stereo not given) | 103 | 22 | 2 | 25
CCCCN(C)CCNC(=O)c1c[nH]c2ccc(S(=O)(=O)N(CC)CC)cc2c1=O | 125 | -3 | 0 | -1
CCOC(=O)C1=C(N)n2c(s/c(=C\c3cccnc3)c2=O)=C(C#N)C1c1cccnc1 (stereo not given) | 65 | 52*[fluorescence artefact?] | . | 18
CCN(CC)c1ccc(/C=c2\sc3nnc(-c4ccccc4Cl)n3c2=O)cc1 | 147 | -2 | -6 | -3
CC(C)(C)NS(=O)(=O)c1ccc(NC(=O)C(Sc2ccccc2)c2ccccc2)cc1 (stereo not given) | . | . | -1 | .
Cn1c(C(=O)OC(C(=O)NC2CCCC2)c2ccncc2)cc2sccc21 (stereo not given) | 90 | 18 | -16 | 25
SMILES | ERa coact pot | ERa SRC1 inh | EphB4 ephrin blk | ERb coact inh
CC(=O)C(C(C)=O)c1c(Cl)c(O)c(O)c2c(C(=O)c3ccccc3)coc12 | 83 | 22 | -3 | 55*[fluorescence artefact?]
CCNC(=S)NNC(=O)c1cc(C2CC2)nc2ccccc12 | . | . | -2 | .
Cn1c(=O)[nH]c(=O)c2c1nc1n2CCCN1CCc1ccccc1 | 76 | 65* | -2 | 62*
O=S(=O)(Cc1ccccc1)N1CCN(Cc2ccc3c(c2)OCO3)CC1 | 78 | 5 | 3 | 2
O=C(O)c1c(-c2ccccc2)c2oc3ccccc3c2[nH]c1=O | . | . | -3 | .
N#Cc1cc(Sc2ccccn2)c(Sc2ccccn2)cc1C#N | 213* | -5 | -1 | -4
CSC1=N/C(=C\c2ccc(Br)o2)C(=O)S1 | 34 | 69* | -7 | 72*
CCc1cc2c(=O)n(CC)c(SC(C)C(=O)Nc3c(C)n(C)n(-c4ccccc4)c3=O)nc2s1 (stereo not given) | 98 | 1 | 0 | 55*
O=C(NCc1ccco1)/C(=C/c1cccnc1)NC(=O)c1ccco1 | . | . | 4 | .
O=C(Cn1cnc2c(oc3ccccc32)c1=O)c1ccccc1 | 266*[fluorescence artefact?] | -4 | -10 | -8
O=C(CSc1nnc(-c2ccccn2)n1Cc1ccco1)c1ccc(-c2ccccc2)cc1 | 228*[fluorescence artefact?] | 39 | . | 38
